Assay [1] deals with Bile acid receptor (Homo sapiens) (UniProt Q96RI1). In words: qHTS assay for small molecule agonists of farnesoid X receptor signaling (AID 588527).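 Note: 0% = vehicle basal and 100% = reference agonist.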 The note with it: HEK293T FXR-UAS-bla, beta-lactamase ratio, 16 h; activation: stronger effect = higher value. In short, it runs like this: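 Quantitative HTS used FXR-UAS-bla HEK293T cells with 16 h compound incubation at 37 C. EC50 values came from concentration-response curves normalized to chenodeoxycholic acid.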
A general note: Quantitative high-throughput screening tests each substance at several concentrations.

Assay [2] in a line: qHTS assay for small molecule agonists of the antioxidant response element (ARE) signaling pathway (AID 651741; active = well fitted activation curve with a large enough effect in the signal ratio; the % refers to the signal ratio; note: potency is the fitted concentration of half-maximal effect). In outline:
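Beta-lactamase reporter expression driven by the antioxidant response element in HepG2 cells was detected by fluorescence with LiveBLAzer B/G FRET substrate (2 h, room temperature) following 16 h compound treatment at 37 C.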

Assay [3] is described as follows: qHTS profiling of the MIPE4 collection as inhibitors of Plasmodium falciparum (3D7) proliferation (AID 743344; call rule not given here;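 note: scaled between DMSO vehicle wells and 0.29 µM artemisinin as full inhibition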). The note with it: P. falciparum 3D7 in erythrocytes, SYBR Green DNA fluorescence, 72 h; at 28.5 µM (top of the series) unless noted. In outline: (§1)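 Parasite DNA was quantified by SYBR Green I fluorescence (ex 485, em 535 nm) after overnight lysis in saponin/Triton buffer at room temperature. Cultures at 0.3% parasitemia and 2.5% hematocrit were first exposed to compound for 72 h at 37 C; signals were normalised to artemisinin (0.29 uM) and vehicle wells.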

Assay [4] can be described thus: qHTS profiling of the MIPE4 collection as inhibitors of Plasmodium falciparum (DD2) proliferation (AID 743345; call rule not given here). The note with it: P. falciparum Dd2 in erythrocytes, SYBR Green DNA, 72 h; at 28.5 µM (top of the series) unless noted. In outline:
as §1

Assay [5] is described as follows: qHTS profiling of the MIPE4 collection as inhibitors of Plasmodium falciparum (HB3) proliferation (AID 743347; call rule not given here;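 note: plate controls were DMSO vehicle wells for no effect and artemisinin wells for full effect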). Conditions: P. falciparum HB3 in erythrocytes, SYBR Green DNA, 72 h; at 28.5 µM (top of the series) unless noted. In short, it runs like this:
as §1

Assay [6] in a line: qHTS for Inhibitors of the Functional Ribonucleoprotein Complex (vRNP) of Lassa (LASV) Arenavirus: LASV Primary Screen - GLuc reporter signal (AID 1347082; calls by dose curve; tested in HEK293 reporter line; note: nearly all actives have a fitted effect of over 60% in size; note: potency is the fitted concentration of half-maximal effect; for activity change, negative = inhibition: % is set by controls: 0 for no effect and ±100 for the full control effect).
Assay [7] is described as follows: qHTS for Inhibitors of the Functional Ribonucleoprotein Complex (vRNP) of Lassa (LASV) Arenavirus: Viability assay - alamar blue signal for LASV Primary Screen (AID 1347083; calls by dose curve; tested in HEK293 reporter line; note: nearly all actives have a fitted effect of over 80% in size; note: potency is the fitted concentration of half-maximal effect).
Assay [8] can be described thus: qHTS for Inhibitors of the Functional Ribonucleoprotein Complex (vRNP) of Lymphocytic Choriomeningitis Arenaviruses (LCMV): Viability assay - alamar blue signal for LCMV Primary Screen (AID 1347085; calls by dose curve; tested in HEK293 reporter line; note: nearly all actives have a fitted effect of over 80% in size; note: potency is the fitted concentration of half-maximal effect).
Assay [9] concerns the target Nucleoprotein (Lymphocytic choriomeningitis virus (strain Armstrong)) (UniProt P09992). In words: qHTS for Inhibitors of the Functional Ribonucleoprotein Complex (vRNP) of Lymphocytic Choriomeningitis Arenaviruses (LCMV): LCMV Primary Screen - GLuc reporter signal (AID 1347086). For activity change, negative = inhibition: % is set by controls: 0 for no effect and ±100 for the full control effect. Note: nearly all actives have a fitted effect of over 70% in size. Note: potency is the fitted concentration of half-maximal effect.
Assay [10] can be described thus: Cytotoxicity counterscreen for inhibitors of SARS-CoV-2 cell entry (AID 1645845). Note: nearly all actives have a fitted effect of over 50% in size. In short, it runs like this: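 After a 15 min room-temperature ATPLite 1step step, luminescence reflected ATP remaining in HEK293-ACE2 cells exposed to compound for 1 h plus 48 h at 37 C, with percent activity set by cell and no-cell controls.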
On the technique in general: Counterscreens check selectivity or assay interference.

Assay [11] can be described thus: Primary qHTS to identify inhibitors of SARS-CoV-2 cell entry (AID 1645846). Note: nearly all actives have a fitted effect of over 45% in size. Note: potency is the fitted concentration of half-maximal effect. Conditions: activity change, negative = inhibition: at 57.1 µM (top of the series) unless noted. In outline: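 HEK293-ACE2 (Expi293F, stable hACE2), 1500 cells/well, o/n 37C; cpd 23 nL pin, 1 h; MLV-PP w/ SARS-CoV-2-S (Wuhan-Hu-1, Δ19 C-term); 48 h 37C; Bright-Glo luminescence; normalized vs S-PP and bald PP.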

The nature of assay [12]: Inducers of the Endoplasmic Reticulum Stress Response (ERSR) in human glioma: Validation (AID 504836; active = well fitted curve in the direction sought with a large enough effect; an effect the other way counts as inactive or inconclusive; note: 0% is about no effect). In outline:
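Stably transfected U87-MG human glioma cells carrying a GRP78-based luminescent sensor were seeded at 1000 cells/well, pin-dosed with compounds and incubated 16 h. Luciferase reagent was then added, and end-point luminescence was read after 10 min at room temperature.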

A short description of assay [13]: Validation screen for inhibitors of Lassa infection (AID 463096). Note: % is set by controls: 0 for no effect and ±100 for the full control effect.
For assay [14], the target named is Alpha-galactosidase (Coffea arabica) (UniProt Q42656). In words: Counterscreen for Glucocerebrosidase Inhibitors: qHTS Assay for Coffee Bean alpha-Galactosidase at pH 4.5 (AID 957; active = well fitted curve in the direction sought with a large enough effect; an effect the other way counts as inactive or inconclusive;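 note: plate controls were enzyme alone for no effect and no enzyme for full effect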). In outline: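 Quantitative HTS of compounds (0.7 nM to 77 uM) against coffee bean alpha-galactosidase at pH 4.5, measuring 4-methylumbelliferone fluorescence released from 80 uM substrate.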

Assay [15] shares this target. Kind of assay: Counterscreen for Glucocerebrosidase Inhibitors: qHTS Assay for Coffee Bean alpha-Galactosidase at pH 5.9 (AID 998; active = well fitted curve in the direction sought with a large enough effect; an effect the other way counts as inactive or inconclusive;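 note: plate controls were uninhibited enzyme for no effect and no-enzyme basal signal for full effect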). In short, it runs like this:
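In 50 mM citric acid pH 5.9 with 0.005% Tween-20, coffee bean enzyme hydrolyses 80 uM 4-MU alpha-D-galactopyranoside over 20 min at RT. Activity is normalized to controls; AC50 comes from Hill-modelled concentration-response data.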

Records with an inconclusive call do not appear. The source made the active and inactive calls. Unless noted, calls come from the whole dose curve.

Sequence of Alpha-galactosidase (Coffea arabica) (Q42656 whole entry, looked up): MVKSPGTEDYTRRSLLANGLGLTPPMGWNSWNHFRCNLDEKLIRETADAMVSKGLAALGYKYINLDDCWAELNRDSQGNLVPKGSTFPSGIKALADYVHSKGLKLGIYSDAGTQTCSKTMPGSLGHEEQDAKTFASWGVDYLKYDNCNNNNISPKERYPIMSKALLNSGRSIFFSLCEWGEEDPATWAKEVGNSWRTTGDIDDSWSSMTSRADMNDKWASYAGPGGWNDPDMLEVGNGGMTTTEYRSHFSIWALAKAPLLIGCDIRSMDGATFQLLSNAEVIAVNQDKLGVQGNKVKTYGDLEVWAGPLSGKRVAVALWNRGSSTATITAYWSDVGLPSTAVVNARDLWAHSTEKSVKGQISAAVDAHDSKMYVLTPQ
Sequence of Nucleoprotein (Lymphocytic choriomeningitis virus (strain Armstrong)) (P09992 whole entry, looked up): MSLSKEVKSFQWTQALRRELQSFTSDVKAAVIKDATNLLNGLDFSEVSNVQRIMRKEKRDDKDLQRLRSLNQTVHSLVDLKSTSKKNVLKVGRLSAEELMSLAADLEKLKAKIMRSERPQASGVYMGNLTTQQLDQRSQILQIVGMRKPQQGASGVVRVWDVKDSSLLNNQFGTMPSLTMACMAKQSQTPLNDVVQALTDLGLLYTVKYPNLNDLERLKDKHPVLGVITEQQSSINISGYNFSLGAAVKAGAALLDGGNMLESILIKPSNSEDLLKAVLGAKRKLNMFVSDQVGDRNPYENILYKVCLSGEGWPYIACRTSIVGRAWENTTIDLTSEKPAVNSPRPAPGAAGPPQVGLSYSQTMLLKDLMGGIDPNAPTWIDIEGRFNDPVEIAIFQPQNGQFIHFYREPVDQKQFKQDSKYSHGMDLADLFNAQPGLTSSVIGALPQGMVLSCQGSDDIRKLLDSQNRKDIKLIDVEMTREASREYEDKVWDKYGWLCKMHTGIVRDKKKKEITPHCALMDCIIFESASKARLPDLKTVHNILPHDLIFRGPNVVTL
Sequence of Bile acid receptor (Homo sapiens) (Q96RI1 whole entry, looked up): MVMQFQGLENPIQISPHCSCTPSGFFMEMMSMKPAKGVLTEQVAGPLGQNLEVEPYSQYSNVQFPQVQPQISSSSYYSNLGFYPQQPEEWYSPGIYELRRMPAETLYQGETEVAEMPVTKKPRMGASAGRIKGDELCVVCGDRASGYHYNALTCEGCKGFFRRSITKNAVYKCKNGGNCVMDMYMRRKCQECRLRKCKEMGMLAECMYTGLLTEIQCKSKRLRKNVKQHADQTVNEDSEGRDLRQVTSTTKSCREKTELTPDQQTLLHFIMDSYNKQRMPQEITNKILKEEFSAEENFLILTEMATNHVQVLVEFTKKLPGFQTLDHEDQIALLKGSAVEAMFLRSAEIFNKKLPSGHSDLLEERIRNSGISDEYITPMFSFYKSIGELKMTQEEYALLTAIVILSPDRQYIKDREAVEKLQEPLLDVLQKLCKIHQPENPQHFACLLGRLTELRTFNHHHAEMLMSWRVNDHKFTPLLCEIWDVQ

For `O=C1c2cccc(O)c2C(=O)c2c(O)cc(CO)cc21`, the activation in [1] was 4.08% (inactive). In addition, the Potency in assay [2] was 12.2 µM (active). Also, the parasite growth, % of DMSO control in [3] came out at 321%. This compound also had a parasite growth remaining, % of DMSO control (lower = more inhibition) in assay [4] of 99.1%. The growth, % of control in assay [5] turned out to be 568%. The Potency entry in assay [6], in assay [7], in assay [8], in assay [9] and in [10] was “inactive” in each case. Moreover, in assay [11], the activity change, negative = inhibition was -12.6%.
Take `COc1cc(SC)ccc1C(=O)N1CCC(Cc2ccccc2)CC1`: in assay [12], the compound was called inactive. Moreover, the Potency entry in assay [6], in [7], in assay [8], in assay [9] and in assay [10] was “inactive” throughout.
With `CCCNC(=O)Nc1ccc(Oc2ncnc3cc(OC)c(OC)cc23)cc1Cl`, the parasite growth, % of DMSO control in assay [3] was 38.8%. Also, the parasite growth remaining, % of DMSO control (lower = more inhibition) in assay [4] came out at 61.5%. In addition, in assay [5], the growth, % of control is 34.8%. Besides, the Potency result in assay [6], in assay [7], in [8], in [9] and in assay [10] was “inactive” throughout. The activity change, negative = inhibition in assay [11] is -16.7%.
On to `O=C1c2ccccc2-[n+]2ccc3c([nH]c4ccccc43)c21`, for which the Potency in assay [6] was 4.85 µM (active); in assay [7], 4.32 µM (active); in [8] it was 6.11 µM (active); in assay [9] it was 3.06 µM (active); in [11], 1.26 µM (active).
As for `CCCCS(=N)(=O)CCC(N)C(=O)O` (stereo not given), the Potency entry in assay [13], in assay [6], in assay [7], in [8], in assay [9] and in [10] was “inactive” in each case. Moreover, the Potency entry in [11] was “inactive”.
Regarding `CSc1cccc(Nc2ncc3cc(-c4c(Cl)cccc4Cl)c(=O)n(C)c3n2)c1`, the Potency entry in [6], in assay [7], in assay [8] and in assay [9] was “inactive” throughout. Besides, the activity change, negative = inhibition in assay [11] is -95.8%.
With `CC(C)N(CCC(=O)c1ccc2ccccc2c1)Cc1ccccc1`, the result in assay [14] and in assay [12] was inactive. In addition, the Potency result in assay [6], in [7], in assay [8], in assay [9] and in assay [10] was “inactive” in each case.
As to `O=c1cc(-c2ccccc2)oc2cc(O)cc(O)c12`, the Potency result in assay [6], in assay [7], in [8], in [9] and in assay [11] was “inactive” throughout.
Take `COC1CCC(N(C(=O)C2CCC(C)CC2)c2cc(C3=CCCCC3)sc2C(=O)O)CC1` (stereo not given): the parasite growth, % of DMSO control in assay [3] is 31.6%. The parasite growth remaining, % of DMSO control (lower = more inhibition) in assay [4] was found to be 61.5%. Also, the Potency result in [6], in assay [7], in [8], in [9] and in [10] was “inactive” throughout. Besides, the activity change, negative = inhibition in [11] is 1.37%.
As for `C=CC(=O)N1CCc2ccc(-n3c(=O)ccc4cnc5ccc(-c6cnn(C)c6)cc5c43)cc21`, the Potency entry in [6], in assay [7], in assay [8] and in assay [9] was “inactive” in each case. In addition, in assay [11], the Potency was 3.55 µM (active).
Turning to `NC(=O)c1cccc(N)c1`, the call in assay [14], in assay [15] and in [12] was inactive. Also, the Potency entry in assay [13], in assay [6], in [7], in assay [8], in assay [9] and in assay [10] was “inactive” each time. In addition, the Potency entry in [11] is “inactive”.
For the compound `Nc1ncnc2c1c(-c1cnc3[nH]ccc3c1)nn2C1CCCC1`, the Potency in assay [6] was 6.85 µM (active); in assay [7], 1.72 µM (active); in assay [8], 2.17 µM (active); in assay [9], 6.11 µM (active); in assay [11], 10 µM (active).
Regarding `NC(=O)c1ccc2[nH]ccc2c1`, the outcome in assay [12] was inactive. Further, the Potency entry in [6], in assay [7], in assay [8], in assay [9] and in assay [10] was “inactive” each time. Besides, the activity change, negative = inhibition in assay [11] was -19.6%.
